According to PubChem BioAssay (EPA / NIEHS):
Where “and” joins values, the source holds several entries; their conditions need not be identical. Equal values may be shown once. Results filed as inconclusive are left out. Some structures have more than one record in an assay (separate samples or runs), and their calls can disagree. Calls of active or inactive are those of the source. The calls were made as follows, unless noted: active = hit-call score of the fitted dose curve at least 0.9, where 1 is the maximum; inactive = score below 0.9.

Tests used:
[1] = molecular target: human CYP19A1, CYP19A1 (gene 1588) (UniProt P11511); experiment: NVS_ADME_hCYP19A1: NovaScreen (NVS) CYP450-related Enzyme Activity (ADME) Assay for human CYP19A1 (AID 2283098; active = hit-call score of the fitted dose curve at least 0.9, where 1 is the maximum;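 also: potency for inhibitors seen as loss of fluorescent enzyme signal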)
Chain of human CYP19A1, CYP19A1 (gene 1588) (P11511 whole entry, looked up): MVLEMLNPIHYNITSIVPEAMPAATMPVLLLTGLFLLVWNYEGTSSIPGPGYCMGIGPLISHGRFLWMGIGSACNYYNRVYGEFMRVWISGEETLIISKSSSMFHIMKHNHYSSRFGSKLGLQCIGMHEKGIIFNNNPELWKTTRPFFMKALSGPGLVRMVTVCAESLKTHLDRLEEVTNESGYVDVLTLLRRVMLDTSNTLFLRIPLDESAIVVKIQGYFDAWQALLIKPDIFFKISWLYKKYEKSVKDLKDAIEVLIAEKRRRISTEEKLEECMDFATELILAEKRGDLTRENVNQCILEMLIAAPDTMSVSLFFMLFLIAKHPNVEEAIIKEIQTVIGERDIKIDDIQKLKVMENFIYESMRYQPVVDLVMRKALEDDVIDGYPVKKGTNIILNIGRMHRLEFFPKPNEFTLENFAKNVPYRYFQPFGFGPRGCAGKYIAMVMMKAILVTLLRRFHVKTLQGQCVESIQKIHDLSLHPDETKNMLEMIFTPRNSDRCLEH
How it was run: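 Biochem, cell-free; recombinant enzyme + specific substrate; fluorescence intensity at 0.5 h post-dose; 10 uM duplicate primary, conc. series for actives; acetonitrile = negative control/baseline; positive and negative controls on every plate.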

[2] = molecular target: human CYP2A6, CYP2A6 (gene 1548) (UniProt P11509); experiment: NVS_ADME_hCYP2A6: NovaScreen (NVS) CYP450-related Enzyme Activity (ADME) Assay for human CYP2A6 (AID 2283099; active = hit-call score of the fitted dose curve at least 0.9, where 1 is the maximum)
Chain of human CYP2A6, CYP2A6 (gene 1548) (P11509 whole entry, looked up): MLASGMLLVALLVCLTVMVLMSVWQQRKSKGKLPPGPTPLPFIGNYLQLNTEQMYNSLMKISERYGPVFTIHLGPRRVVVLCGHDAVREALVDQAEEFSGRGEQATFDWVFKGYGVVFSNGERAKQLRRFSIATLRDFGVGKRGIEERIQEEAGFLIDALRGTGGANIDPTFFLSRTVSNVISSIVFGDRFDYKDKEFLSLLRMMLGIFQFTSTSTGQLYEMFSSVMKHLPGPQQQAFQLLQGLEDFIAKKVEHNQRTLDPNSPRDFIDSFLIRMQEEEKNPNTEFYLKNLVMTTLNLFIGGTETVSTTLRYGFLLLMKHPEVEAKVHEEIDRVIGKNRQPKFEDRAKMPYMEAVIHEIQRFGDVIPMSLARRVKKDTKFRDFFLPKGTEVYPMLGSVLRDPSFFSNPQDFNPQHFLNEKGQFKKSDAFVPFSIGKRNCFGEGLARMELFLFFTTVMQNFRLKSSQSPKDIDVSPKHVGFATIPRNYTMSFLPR
How it was run: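 Compounds screened at 10 uM (duplicate) and, if active, titrated to a 20 uM top concentration against insect-cell-expressed CYP2A6. Loss of fluorescent product signal after 0.5 h, relative to acetonitrile baseline, indicates inhibition.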

[3] = molecular target: human CYP1A2, CYP1A2 (gene 1544) (UniProt P05177); experiment: NVS_ADME_hCYP1A2: NovaScreen (NVS) CYP450-related Enzyme Activity (ADME) Assay for human CYP1A2 (AID 2283102; active = hit-call score of the fitted dose curve at least 0.9, where 1 is the maximum;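 also: potency for inhibition since loss of fluorescence marks reduced CYP1A2 activity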)
Chain of human CYP1A2, CYP1A2 (gene 1544) (P05177 whole entry, looked up): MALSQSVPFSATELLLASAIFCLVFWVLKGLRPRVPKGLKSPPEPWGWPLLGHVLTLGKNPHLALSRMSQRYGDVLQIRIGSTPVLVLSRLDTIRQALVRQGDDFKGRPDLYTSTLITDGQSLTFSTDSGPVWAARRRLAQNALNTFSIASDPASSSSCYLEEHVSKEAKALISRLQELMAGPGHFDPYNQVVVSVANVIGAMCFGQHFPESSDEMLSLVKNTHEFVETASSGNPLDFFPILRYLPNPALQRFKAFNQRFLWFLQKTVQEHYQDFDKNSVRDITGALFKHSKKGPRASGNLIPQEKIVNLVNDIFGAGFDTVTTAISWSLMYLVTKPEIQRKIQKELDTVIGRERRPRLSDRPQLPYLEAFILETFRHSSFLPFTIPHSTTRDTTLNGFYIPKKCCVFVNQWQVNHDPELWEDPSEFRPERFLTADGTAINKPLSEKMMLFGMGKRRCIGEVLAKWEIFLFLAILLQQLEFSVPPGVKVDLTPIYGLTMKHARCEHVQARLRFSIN
How it was run: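 Enzyme activity of insect-cell-expressed human CYP1A2 measured by fluorescence 0.5 h after compound addition, relative to acetonitrile. Compounds first tested in duplicate at 10 uM, actives followed up in concentration series.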

[4] = molecular target: human CYP2D6, CYP2D6 (gene 1565) (UniProt P10635); experiment: NVS_ADME_hCYP2D6: NovaScreen (NVS) CYP450-related Enzyme Activity (ADME) Assay for human CYP2D6 (AID 2283107; active = hit-call score of the fitted dose curve at least 0.9, where 1 is the maximum)
Chain of human CYP2D6, CYP2D6 (gene 1565) (P10635 whole entry, looked up): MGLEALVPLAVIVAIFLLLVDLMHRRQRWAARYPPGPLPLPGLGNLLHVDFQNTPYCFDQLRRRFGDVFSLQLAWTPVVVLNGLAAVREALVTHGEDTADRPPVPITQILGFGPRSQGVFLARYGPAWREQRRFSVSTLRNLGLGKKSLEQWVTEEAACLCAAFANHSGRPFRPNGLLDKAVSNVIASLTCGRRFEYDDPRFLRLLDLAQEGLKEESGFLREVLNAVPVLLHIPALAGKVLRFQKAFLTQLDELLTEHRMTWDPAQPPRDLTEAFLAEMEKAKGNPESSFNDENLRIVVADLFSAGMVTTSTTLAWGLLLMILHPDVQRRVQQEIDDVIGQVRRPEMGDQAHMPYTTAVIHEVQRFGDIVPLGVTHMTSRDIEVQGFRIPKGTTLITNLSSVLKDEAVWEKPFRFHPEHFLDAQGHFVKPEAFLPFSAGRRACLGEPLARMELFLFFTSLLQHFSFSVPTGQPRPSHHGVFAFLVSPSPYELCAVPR
How it was run: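 Fluorescence readout of recombinant CYP2D6 (insect-cell derived) activity after 1 h incubation with test chemical. Acetonitrile served as baseline, loss-of-signal direction. Single-concentration duplicate screening at 10 uM preceded concentration-response retesting.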

[5] = read-out: Tumor necrosis factor (Homo sapiens) (UniProt P01375); experiment: BSK_LPS_TNFa: BioMAP Diversity Plus: LPS Assay for Tumour Necrosis Factor alpha (TNFa) Biomarker Activity (AID 2283085); conditions: primary human HUVEC with PBMC; actives raise or lower the signal
How it was run: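 Human umbilical vein endothelial cells co-cultured with PBMC and stimulated with LPS. TNFa was measured by ELISA 24 h after chemical dosing, fitted bidirectionally relative to DMSO.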

[6] = read-out: Vascular cell adhesion molecule 1 (VCAM1), VCAM1 (gene 7412); experiment: BSK_LPS_VCAM1: BioMAP Diversity Plus: LPS Assay for Vascular cell adhesion molecule 1 (VCAM1) Biomarker Activity (AID 2283086); conditions: primary human HUVEC with PBMC; actives raise or lower the signal
How it was run: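 Human umbilical vein endothelial cells co-cultured with PBMC and stimulated with LPS; VCAM-1 measured by ELISA 24 h after dosing. Bidirectional curve fitting against DMSO baseline; cytotoxicity tracked in parallel by SRB total-protein staining.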

[7] = read-out: CD38, CD38 (gene 952); experiment: BSK_SAg_CD38: BioMAP Diversity Plus: SAg Assay for CD38 Biomarker Activity (AID 2283087); conditions: primary human HUVEC with PBMC; actives raise or lower the signal
How it was run: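 Human HUVEC plus PBMC co-culture stimulated with superantigen; CD38 measured by ELISA 24 h after chemical dosing. Fluorescence read-out, bidirectional fit against DMSO; cytotoxicity tracked in parallel by SRB and Alamar Blue.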

[8] = read-out: Monocyte Chemoattractant Protein-1 (MCP1), CCL2 (gene 6347); experiment: BSK_SAg_MCP1: BioMAP Diversity Plus: SAg Assay for Monocyte Chemoattractant Protein-1 (MCP1) Biomarker Activity (AID 2283090); conditions: primary human HUVEC with PBMC; actives raise or lower the signal
How it was run: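 MCP-1 levels in the endothelial–PBMC SAg co-culture were quantified by ELISA at 24 h post-dosing; both increases and decreases versus DMSO scored. Cytotoxicity monitored by SRB total protein in parallel cultures.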

[9] = read-out: E-selectin (Homo sapiens) (UniProt P16581); experiment: BSK_SAg_Eselectin: BioMAP Diversity Plus: SAg Assay for Eselectin Biomarker Activity (AID 2283091); conditions: primary human HUVEC with PBMC; actives raise or lower the signal
How it was run: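 Cell-surface E-selectin is read by ELISA at 24 h in the SAg co-culture of HUVEC and PBMC. Curves are fitted in both directions relative to DMSO. Parallel SRB total-protein staining tracks overt toxicity.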

[10] = read-out: Monokine induced gamma interferon (MIG), CXCL9 (gene 4283); experiment: BSK_SAg_MIG: BioMAP Diversity Plus: SAg Assay for Monokine induced gamma interferon (MIG) Biomarker Activity (AID 2283092); conditions: primary human HUVEC with PBMC; actives raise or lower the signal
How it was run: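 Endothelial cells and PBMC were co-cultured, exposed to test chemicals, and sampled 24 h later. MIG was measured by ELISA, and responses were fitted in both directions relative to DMSO.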

[11] = BSK_SAg_PBMCCytotoxicity: PBMC Cytotoxicity Assessment in the BioMAP Diversity Plus: SAg Assay (AID 2283093); conditions: primary human HUVEC with PBMC;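 also: PBMC viability measured as Alamar Blue reduction fluorescence at 546/580 nm; fitted both ways against DMSO so a hit may be loss or gain of signal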;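 as to AC50: PBMC superantigen activated with SEB plus TSST-1 one hour after compound addition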
How it was run: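 Compound added to 75,000 PBMC/well for 1 h; SEB and TSST-1 then added at 20 ng/mL final each; 90 h incubation; Alamar Blue 6 h; read 546/580 nm ex/em. Activity fitted bidirectionally relative to DMSO baseline.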

[12] = read-out: Interleukin-8 (IL8), CXCL8 (gene 3576); experiment: BSK_SAg_IL8: BioMAP Diversity Plus: SAg Assay for Interleukin-8 (IL8) Biomarker Activity (AID 2283094); conditions: primary human HUVEC with PBMC; actives raise or lower the signal
How it was run: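 Human umbilical vein endothelial cells co-cultured with PBMC, stimulated with superantigen; IL-8 measured by ELISA 24 h after chemical dosing. Bidirectional fitting versus DMSO; SRB staining in parallel cultures tracks cytotoxicity.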

[13] = BSK_SAg_Proliferation: Cell Proliferation Assessment in the BioMAP Diversity Plus: SAg Assay (AID 2283095); conditions: primary human HUVEC with PBMC
How it was run: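 Human umbilical vein endothelial cells co-cultured with PBMC; sulforhodamine B total-protein staining (0.1% SRB after 10% TCA fixation, absorbance 560 nm) at 96 h in sub-confluent culture. Fitted bidirectionally against DMSO.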

[14] = BSK_SAg_SRB: Viability Assessment in the BioMAP Diversity Plus: SAg Assay (AID 2283096); conditions: primary human HUVEC with PBMC;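 also: cells read one day after compound addition; hits may be either gain or loss of signal compared with DMSO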
How it was run: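 Total protein by sulforhodamine B staining, 24 h after dosing, in HUVEC–PBMC co-culture; DMSO-referenced bidirectional fitting.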

[15] = read-out: CD69, CD69 (gene 969); experiment: BSK_SAg_CD69: BioMAP Diversity Plus: SAg Assay for CD69 Biomarker Activity (AID 2283089); conditions: primary human HUVEC with PBMC; actives raise or lower the signal;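 as to AC50: cell surface CD69 protein quantified by ELISA with fluorescence detection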
How it was run: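 Primary human vascular co-culture (umbilical vein endothelium with peripheral blood mononuclear cells) exposed to test chemical for 24 h. CD69 levels quantified by fluorescence ELISA; DMSO served as negative control for bidirectional fitting.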

[16] = molecular target: human CYP2C9, CYP2C9 (gene 1559) (UniProt P11712); experiment: NVS_ADME_hCYP2C9: NovaScreen (NVS) CYP450-related Enzyme Activity (ADME) Assay for human CYP2C9 (AID 2283108; active = hit-call score of the fitted dose curve at least 0.9, where 1 is the maximum)
Chain of human CYP2C9, CYP2C9 (gene 1559) (P11712 whole entry, looked up): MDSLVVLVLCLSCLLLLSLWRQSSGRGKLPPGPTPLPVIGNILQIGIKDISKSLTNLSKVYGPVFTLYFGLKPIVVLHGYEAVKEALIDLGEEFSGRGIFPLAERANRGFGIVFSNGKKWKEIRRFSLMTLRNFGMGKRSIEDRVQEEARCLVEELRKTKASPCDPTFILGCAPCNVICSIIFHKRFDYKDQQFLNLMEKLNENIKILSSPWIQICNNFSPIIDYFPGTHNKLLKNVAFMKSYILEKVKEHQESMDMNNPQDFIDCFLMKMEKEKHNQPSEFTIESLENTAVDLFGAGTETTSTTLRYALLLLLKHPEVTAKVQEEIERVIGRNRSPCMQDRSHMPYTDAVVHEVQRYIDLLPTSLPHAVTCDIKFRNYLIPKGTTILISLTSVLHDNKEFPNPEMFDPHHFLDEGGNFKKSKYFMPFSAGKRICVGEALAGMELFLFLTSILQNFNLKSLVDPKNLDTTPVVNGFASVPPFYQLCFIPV
How it was run: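 Fluorescence readout of CYP2C9 activity (SF9-expressed human enzyme) at 0.75 h. The primary screen used 10 uM in duplicate, with concentration-response follow-up for actives; acetonitrile was the negative control.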

[17] = molecular target: Cytochrome P450 3A4 (Homo sapiens) (UniProt P08684); experiment: NVS_ADME_hCYP3A4: NovaScreen (NVS) CYP450-related Enzyme Activity (ADME) Assay for human CYP3A4 (AID 2283110; active = hit-call score of the fitted dose curve at least 0.9, where 1 is the maximum)
Chain of Cytochrome P450 3A4 (Homo sapiens) (P08684 whole entry, looked up): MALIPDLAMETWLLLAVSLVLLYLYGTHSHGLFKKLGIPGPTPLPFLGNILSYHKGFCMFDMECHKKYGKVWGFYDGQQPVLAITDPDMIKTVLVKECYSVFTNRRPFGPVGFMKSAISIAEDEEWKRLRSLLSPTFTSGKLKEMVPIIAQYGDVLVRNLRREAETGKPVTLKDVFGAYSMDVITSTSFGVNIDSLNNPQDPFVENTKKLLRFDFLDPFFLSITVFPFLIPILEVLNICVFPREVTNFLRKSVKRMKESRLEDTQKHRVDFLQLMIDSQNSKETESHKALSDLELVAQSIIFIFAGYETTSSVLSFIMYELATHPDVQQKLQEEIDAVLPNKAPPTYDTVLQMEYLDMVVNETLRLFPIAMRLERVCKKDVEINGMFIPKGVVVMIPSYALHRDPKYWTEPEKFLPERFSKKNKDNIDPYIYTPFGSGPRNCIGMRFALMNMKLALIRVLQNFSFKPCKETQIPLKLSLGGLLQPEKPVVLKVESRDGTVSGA
How it was run: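 Compounds were first screened in duplicate at 10 uM against recombinant CYP3A4 produced in insect cells, then actives were run in concentration series. Enzyme activity was measured by fluorescence after 0.33 hour, with acetonitrile as baseline.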

[18] = read-out: CD40, CD40 (gene 958); experiment: BSK_SAg_CD40: BioMAP Diversity Plus: SAg Assay for CD40 Biomarker Activity (AID 2283088); conditions: primary human HUVEC with PBMC; actives raise or lower the signal
How it was run: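 CD40 is measured by fluorescence ELISA in an endothelial/PBMC primary human co-culture at 24 h post-dose. Fitting is bidirectional, DMSO baseline. Parallel SRB staining (560 nm) flags cytotoxicity.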

[19] = molecular target: Cytochrome P450 2C19 (Homo sapiens) (UniProt P33261); experiment: NVS_ADME_hCYP2C19: NovaScreen (NVS) CYP450-related Enzyme Activity (ADME) Assay for human CYP2C19 (AID 2283113; active = hit-call score of the fitted dose curve at least 0.9, where 1 is the maximum;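 as to AC50: potency for inhibition seen as loss of fluorescent signal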)
How it was run: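 Compounds first screened in duplicate at 10 uM, then confirmed in concentration series. Insect-cell-expressed human CYP2C19 turned over a fluorogenic substrate, and fluorescence was read after 1 h. Inhibition taken as signal loss relative to acetonitrile.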

Measured: AC50

Chain of Tumor necrosis factor (Homo sapiens) (P01375 whole entry, looked up): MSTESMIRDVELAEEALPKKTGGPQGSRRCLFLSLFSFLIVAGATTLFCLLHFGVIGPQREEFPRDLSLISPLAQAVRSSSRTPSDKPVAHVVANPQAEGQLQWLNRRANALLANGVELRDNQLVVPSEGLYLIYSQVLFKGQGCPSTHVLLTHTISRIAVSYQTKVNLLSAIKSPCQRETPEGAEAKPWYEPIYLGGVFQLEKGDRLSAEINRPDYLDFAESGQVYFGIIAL
Chain of E-selectin (Homo sapiens) (P16581 whole entry, looked up): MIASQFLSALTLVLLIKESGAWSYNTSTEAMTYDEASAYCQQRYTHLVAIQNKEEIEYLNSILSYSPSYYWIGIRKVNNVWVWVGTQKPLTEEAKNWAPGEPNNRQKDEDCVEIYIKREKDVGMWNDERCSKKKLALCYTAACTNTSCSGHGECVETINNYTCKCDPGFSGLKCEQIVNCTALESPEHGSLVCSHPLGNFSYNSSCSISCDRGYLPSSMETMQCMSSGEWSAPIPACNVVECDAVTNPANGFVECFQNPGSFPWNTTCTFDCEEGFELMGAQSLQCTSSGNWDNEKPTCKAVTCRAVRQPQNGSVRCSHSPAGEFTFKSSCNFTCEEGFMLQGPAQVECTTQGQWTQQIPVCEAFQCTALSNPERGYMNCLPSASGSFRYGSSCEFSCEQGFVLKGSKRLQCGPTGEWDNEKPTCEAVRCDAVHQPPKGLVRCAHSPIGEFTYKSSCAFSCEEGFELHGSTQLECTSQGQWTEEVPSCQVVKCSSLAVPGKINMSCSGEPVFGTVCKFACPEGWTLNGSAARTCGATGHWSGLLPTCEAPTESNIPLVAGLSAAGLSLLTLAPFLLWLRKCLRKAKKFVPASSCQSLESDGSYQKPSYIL

CCOC(=O)c1ccc(C2CCC(NC[C@H](O)COc3ccc(O)c(NS(C)(=O)=O)c3)CC2)cc1 (stereo partly drawn)
active: [1] 0.513 µM

O=P(OC(CCl)CCl)(OC(CCl)CCl)OC(CCl)CCl
inactive: [2]

Oc1ccc2c(c1)-c1ccccc1C2
active: [3] 0.691 µM

CC(C)(O)c1coc(S(=O)(=O)NC(=O)Nc2c3c(cc4c2CCC4)CCC3)c1
active: [3] 16 µM

O=c1[nH]c2ccc(S(=O)CCN3CCC(Cc4ccc(F)cc4)CC3)cc2o1 (stereo not drawn)
active: [4] 1.3 µM

CC1=CC(=O)CC(C)(C)C1
not listed: [1] | [3] | [4] | [15] | [16] | [17] | [18] | [19]
inactive: all other assays above

Cc1ccc(C)c(O)c1
inactive: [6] | [7] | [15] | [8] | [9] | [10] | [11] | [12] | [13] | [14]
active: [5] 0.796 µM

CCc1cc(SCc2sc(-c3ccc(C(F)(F)F)cc3)nc2CN2CCN(c3ccc(OC)cc3)CC2)ccc1OCC(=O)O
inactive: [16] | [17]
active: [5] 38.1 µM | [6] 24.7 µM | [7] 10.3 µM | [8] 11.4 µM | [9] 12.2 µM | [10] 14.1 µM | [11] 21.5 µM | [12] 20 µM | [13] 9.97 µM | [14] 14.2 µM

CCCCCCCCO
not listed: [1] | [2] | [3] | [4] | [16] | [17] | [18] | [19]
inactive: all other assays above

O=C1OC(=O)C2C3C=CC(C3)C12 (stereo not drawn)
not listed: [1] | [2] | [3] | [4] | [5] | [16] | [17] | [19]
inactive: all other assays above

COC(=O)c1ccccc1O
not listed: [1] | [2] | [3] | [4] | [5] | [16] | [17] | [19]
inactive: all other assays above

O=C(O)CC(O)C(=O)O (stereo not drawn)
active: [19] 12.9 µM
not listed: [1] | [2] | [3] | [4] | [5] | [16] | [17]
inactive: all other assays above

Nc1nc2ncc(CNc3ccc(C(=O)N[C@@H](CCC(=O)O)C(=O)O)cc3)nc2c(=O)[nH]1
not listed: [1] | [3] | [4] | [5] | [16] | [17] | [19]
inactive: all other assays above

Cn1cnc([N+](=O)[O-])c1Sc1ncnc2nc[nH]c12
active: [6] 25.3 µM and 6.4 µM and 13.7 µM | [7] 12.1 µM | [8] 19.9 µM and 12.6 µM | [9] 6.91 µM and 12.6 µM and 16.9 µM | [11] 13.7 µM | [12] 12.9 µM and 12.6 µM and 9.23 µM | [13] 17.3 µM and 7.53 µM and 7.26 µM
inactive: [7] | [8] | [10] | [11] | [14]

CC(C)=CCCC(C)CCO (stereo not drawn)
not listed: [1] | [2] | [3] | [4] | [5] | [16] | [17]
inactive: all other assays above

COc1ccc2sc(C(=O)Nc3nnn[nH]3)c(OC(C)C)c2c1
active: [6] 8.99 µM | [7] 16.2 µM | [18] 9.27 µM | [15] 19.9 µM | [8] 15.4 µM | [9] 30 µM | [10] 27.8 µM | [11] 10 µM | [12] 16.6 µM | [13] 11.9 µM | [14] 14.2 µM

CN(C)c1ccc(N=NS(=O)(=O)O)cc1
inactive: [5] | [7] | [8] | [9] | [10] | [11] | [12] | [14]
active: [6] 10.4 µM | [13] 19 µM | [1] 12 µM

COc1ccc(/C=C/S(=O)(=O)NC(=O)c2ccc(C)cc2Cl)cc1
active: [13] 6.54 µM | [16] 12.7 µM
inactive: [5] | [6] | [7] | [8] | [9] | [10] | [11] | [12] | [14]

CC(C)c1cccc(C(C)C)c1N1C(=O)c2ccc(O)cc2C1=O
inactive: [5] | [11] | [12] | [4]
active: [6] 10.1 µM | [7] 13.6 µM | [15] 19.1 µM | [8] 37.1 µM | [9] 30.9 µM | [10] 32 µM | [13] 20 µM | [14] 19.3 µM | [16] 4.78 µM | [17] 13.6 µM | [19] 5.11 µM
